Source: PubChem BioAssay (NCI)
Compounds without any hit were thinned out: in the full panel of roughly 79,000, 15% have a hit. Activity calls are given as the source filed them. Rule as the data show it: active = growth inhibition above about 70%; inactive = the rest.

How the values were obtained:
[1] = NCI Yeast Anticancer Drug Screen. Data for the rad52 strain (AID 147);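 also: 0% = growth of vehicle-treated control cultures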; conditions: S. cerevisiae rad52 mutant growth inhibition, stronger effect = higher value
How it was run: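 Yeast strain carrying a DNA damage repair alteration was exposed to test compounds. Growth inhibition was measured relative to vehicle-treated controls.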

[2] = NCI Yeast Anticancer Drug Screen. Data for the wt1 strain (AID 149);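 also: 0% = growth of vehicle-treated wt1 cultures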; conditions: S. cerevisiae wt1 strain (SPY 50644) growth inhibition, stronger effect = higher value
How it was run: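 wt1 strain grown with compound or vehicle; inhibition taken from the growth difference.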

[3] = NCI Yeast Anticancer Drug Screen. Data for the rad50EPP+ strain (AID 151);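 also: 0% = growth of vehicle-treated control cultures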; conditions: S. cerevisiae rad50 mutant strain, stronger effect = higher value
How it was run: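 Yeast strain carrying rad50 alteration (rad50EPP+) exposed to compounds; growth inhibition measured relative to vehicle-treated controls.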

[4] = NCI Yeast Anticancer Drug Screen. Data for the mgt1 strain (AID 153); conditions: S. cerevisiae mgt1 mutant growth inhibition, stronger effect = higher value
How it was run: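 Yeast mgt1 strain (DNA repair/cell-cycle alteration panel) exposed to compounds; growth inhibition measured relative to vehicle-treated controls.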

[5] = NCI Yeast Anticancer Drug Screen. Data for the rad50 strain (AID 155);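 also: 0% = growth of vehicle-only cultures of the same strain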; conditions: S. cerevisiae rad50 strain growth inhibition, stronger effect = higher value
How it was run: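 DNA repair mutant yeast, compound exposure, growth read-out; inhibition is taken relative to vehicle.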

[6] = NCI Yeast Anticancer Drug Screen. Data for the mec2-1 strain (AID 157); conditions: S. cerevisiae mec2-1 strain, stronger effect = higher value
How it was run: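 mec2-1 yeast strain, carrying an alteration in DNA damage repair or cell cycle control, was exposed to compounds; growth inhibition was measured relative to vehicle-treated controls.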

[7] = NCI Yeast Anticancer Drug Screen. Data for the rad14 strain (AID 159);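 also: 0% = growth of vehicle-treated control cultures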; conditions: S. cerevisiae rad14 strain growth inhibition, stronger effect = higher value
How it was run: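 DNA repair-defective yeast, compound-exposed; % growth inhibition derived by comparison with vehicle-treated controls.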

[8] = NCI Yeast Anticancer Drug Screen. Data for the sgs1 mgt1 strain (AID 161);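 also: 0% = growth of cultures given vehicle only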; conditions: S. cerevisiae sgs1 mgt1 strain, stronger effect = higher value
How it was run: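 Percent growth inhibition was derived by comparing compound-exposed mutant yeast with vehicle-exposed cultures. The strain carries alterations in DNA damage repair.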

[9] = NCI Yeast Anticancer Drug Screen. Data for the CLN2oe strain (AID 163);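 also: 0% = growth of vehicle-only control cultures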; conditions: S. cerevisiae CLN2oe strain, stronger effect = higher value
How it was run: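 Yeast cells carrying a defined cell-cycle control alteration were exposed to test compounds. Growth inhibition was scored against vehicle-treated control cultures.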

[10] = NCI Yeast Anticancer Drug Screen. Data for the cln2 rad14 strain (AID 165);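 also: 0% = growth equal to vehicle treated cultures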; conditions: S. cerevisiae cln2 rad14 strain, stronger effect = higher value
How it was run: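 Yeast carrying cln2 and rad14 alterations (cell cycle control and DNA damage repair) were exposed to compounds. Growth inhibition was measured against vehicle-treated controls.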

[11] = NCI Yeast Anticancer Drug Screen. Data for the bub3 strain (AID 167); conditions: S. cerevisiae bub3 mutant strain, stronger effect = higher value
How it was run: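 In this screen, a yeast mutant lacking normal mitotic checkpoint function is challenged with compound. Relative growth versus vehicle gives the inhibition value.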

[12] = NCI Yeast Anticancer Drug Screen. Data for the wt2 strain (AID 169);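 also: 0% = growth of vehicle-treated yeast cultures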; conditions: S. cerevisiae wt2 strain growth inhibition, stronger effect = higher value
How it was run: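 Yeast cells were exposed to test compounds, and growth inhibition was measured relative to vehicle-treated controls.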

[13] = NCI Yeast Anticancer Drug Screen. Data for the mlh1 strain (AID 171);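 also: 0% = growth of vehicle-treated control cultures of the same strain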; conditions: S. cerevisiae mlh1 strain growth inhibition, stronger effect = higher value
How it was run: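 Yeast carrying a defined genetic alteration in DNA damage repair or cell cycle control were exposed to test compounds. Growth inhibition was measured relative to vehicle-treated controls.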

[14] = NCI Yeast Anticancer Drug Screen. Data for the sgs1 strain (AID 173);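 also: 0% = growth of vehicle-only control cultures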; conditions: S. cerevisiae sgs1 mutant, stronger effect = higher value
How it was run: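 Yeast mutant strains carrying defined defects in DNA damage repair or cell cycle control were exposed to test compounds. Growth inhibition was scored against vehicle-treated controls.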

[15] = NCI Yeast Anticancer Drug Screen. Data for the mlh1 rad18 strain (AID 175); conditions: S. cerevisiae mlh1 rad18 strain growth inhibition, stronger effect = higher value
How it was run: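 Growth inhibition of the yeast strain was measured after compound exposure and expressed relative to vehicle-treated controls. The strain carries defined defects in DNA damage repair.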

[16] = NCI Yeast Anticancer Drug Screen. Data for the rad18 strain (AID 177); conditions: S. cerevisiae rad18 mutant growth inhibition, stronger effect = higher value
How it was run: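 Yeast carrying a defined DNA damage repair alteration were exposed to compounds. Growth inhibition was expressed relative to vehicle-treated controls.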

[17] = at 5.0 µM (retest, dose inferred, filed as 0.5)
[18] = at 50.0 µM (retest, dose inferred, filed as 5.0)

Measured: growth inhibition

NC(N)=NC(N)=Nc1ccccc1 (tested in a mixture with another compound)
inactive: [1]; at 1.2 µM -3% | [1]; at 3.7 µM -5% | [1]; at 11.0 µM -7% | [1]; at 33.0 µM 2% | [1]; at 100.0 µM 48% | [2]; at 1.2 µM -1% | [2]; at 3.7 µM -1% | [2]; at 11.0 µM 0% | [2]; at 33.0 µM 11% | [2]; at 100.0 µM 32% | [3]; at 1.2 µM -1% | [3]; at 3.7 µM -2% | [3]; at 11.0 µM -16% | [3]; at 33.0 µM -9% | [3]; at 100.0 µM 18% | [4]; at 1.2 µM -1% | [4]; at 3.7 µM -2% | [4]; at 11.0 µM 0% | [4]; at 33.0 µM 6% | [4]; at 100.0 µM 41% | [5]; at 1.2 µM 2% | [5]; at 3.7 µM -3% | [5]; [17] -2% | [5]; at 11.0 µM 1% | [5]; at 33.0 µM 1% | [5]; [18] 7% | [5]; at 50.0 µM 56.6% | [5]; at 100.0 µM 55% | [6]; at 1.2 µM 3% | [6]; at 3.7 µM 3% | [6]; [17] 4% | [6]; at 11.0 µM 4% | [6]; at 33.0 µM 12% | [6]; [18] 16% | [6]; at 50.0 µM 35.7% | [6]; at 100.0 µM 48% | [7]; at 1.2 µM -1% | [7]; at 3.7 µM -15% | [7]; at 11.0 µM -11% | [7]; at 33.0 µM -19% | [7]; at 100.0 µM 60% | [8]; [17] 3% | [8]; [18] -6% | [8]; at 50.0 µM 66.8% | [9]; at 1.2 µM -2% | [9]; at 3.7 µM -6% | [9]; at 11.0 µM -13% | [9]; at 33.0 µM -1% | [9]; at 100.0 µM 37% | [10]; [17] 33% | [10]; [18] -77% | [10]; at 50.0 µM 23.6% | [11]; at 1.2 µM -7% | [11]; at 3.7 µM 2% | [11]; [17] 20% | [11]; at 11.0 µM 10% | [11]; at 33.0 µM 9% | [11]; [18] 6% | [11]; at 50.0 µM 49.8% | [11]; at 100.0 µM 29% | [12]; at 1.2 µM -1% | [12]; at 3.7 µM -1% | [12]; at 11.0 µM 3% | [12]; at 33.0 µM 20% | [13]; at 1.2 µM 5% | [13]; at 3.7 µM 4% | [13]; at 11.0 µM 5% | [13]; at 33.0 µM -13% | [13]; at 100.0 µM 41% | [14]; at 1.2 µM 2% | [14]; at 3.7 µM 7% | [14]; at 11.0 µM 20% | [14]; at 33.0 µM 49% | [15]; [17] -4% | [15]; [18] -9% | [15]; at 50.0 µM 47% | [16]; at 1.2 µM 3% | [16]; at 3.7 µM -3% | [16]; at 11.0 µM 3% | [16]; at 33.0 µM 6% | [16]; at 100.0 µM 61%
active: [12]; at 100.0 µM 77% | [14]; at 100.0 µM 90%
